Laboratory results: PubChem BioAssay

Test: viability loss of caspase-8 NB7 cells with TRAIL – with/without TRAIL, luminescence panel, confirmation (AID 651596)
Conditions: NB7 neuroblastoma + caspase-8, without TRAIL, NB7 Caspase-8, without TRAIL, mean of runs, at 10 µM
`O=C(NNc1nc(=O)c2cccnc2s1)c1ccccc1O` showed an activity of 43.9%. `O=C(CCl)Nc1cccc(Oc2ccccc2)c1` gave an activity of 97.7%. Work on `Oc1cc(NCc2ccc(F)cc2)cc2cccnc12` yielded an activity of 33.5%. `O=C(Nc1nsc(-c2ccccc2)n1)c1cccs1` showed an activity of 56%. With `O=C(NC(=S)Nc1nc2ccc(F)cc2s1)c1ccco1` the activity was 77.4%. `Cc1ccccc1-c1nnc(SCC(=O)Nc2cccnc2Cl)o1` gave an activity of 61%. `Cc1ccc(-c2nc(NC(=O)c3nn(C)cc3[N+](=O)[O-])sc2C)cc1` showed an activity of 99.3%. With `CCC(=O)N1CCN(c2ccc(NC(=O)c3cc4ccccc4o3)cc2Cl)CC1` the activity was 54.4%. `Cc1ccc2nc(-c3ccc(NC(=O)COC(=O)c4cncc(Br)c4)cc3)sc2c1` showed an activity of 60.1%. With `C(=Cc1c[nH]c2ccccc12)c1ccc2ccccc2n1` the activity was 52.8%. With `N=NC(=O)c1ccccc1Nc1c(O)[nH]c2ccccc12` the activity was 92.1%. Work on `Cc1nn(-c2ccccc2)c(C)c1/C=N/NC(=O)c1cc(-c2ccc(Cl)s2)[nH]n1` yielded an activity of 72.8%. `Cc1ccc(-c2nc3ccccc3[nH]2)s1` gave an activity of 58.2%. Molecule `CCN1CCN(CCNC(=O)c2ccc3c(c2)N(Cc2ccc(F)cc2)C(=O)/C(=C/c2ccccc2)S3)CC1` has an activity of 80.5%. In the case of `CCc1nnc(NC(=O)CSc2nc3c(cc2C#N)CCC3)s1`, the activity is reported as 70.8%. `O=C(Nc1ccccc1C(=O)N/N=C/c1ccncc1)c1ccccc1` gave an activity of 87.5%. Molecule `CC1CCC(C(C)C)C(OC(=O)Cn2c(-c3ccc(Cl)cc3)[n+](C)c3ccccc32)C1` (centres undefined) has an activity of 62%. For `CCOc1ccc(C(=O)Nc2ccc3[nH]ncc3c2)cc1`, the activity was 82.7%. Work on `COC(=O)c1ccc2nc(NC(=O)C(C)(C)C)sc2c1` yielded an activity of 91.2%.
